Data published in PubChem BioAssay (NCATS).
Results filed as inconclusive are left out. Calls of active or inactive are those of the source. Unless noted, calls follow the shape of the dose curve; as a rule, active = well fitted curve in the direction sought with a large enough effect; inconclusive = small, poorly fitted or top-dose-only effect, or another doubt; inactive = no such curve, though single readings can be large; an effect the other way counts as inactive or inconclusive.

Assays:
[1] = qHTS for Inhibitors of Plasmodium falciparum (DD2) proliferation (AID 504314); also: potency is read from the fitted curve at half-maximal effect;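 as to activity, negative = inhibition: parasite DNA measured by SYBR Green fluorescence after red cell lysis; plate controls were DMSO vehicle for no effect and artemisinin wells for full effect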
Procedure, shortened: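 SYBR Green growth assay: 72 h compound exposure of infected red cells (2.5% hematocrit, 0.3% parasitemia), then lysis and overnight dye staining, fluorescence 485/535 nm. Values scaled between DMSO and 0.29 uM artemisinin controls.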

[2] = qHTS for Inhibitors of Plasmodium falciparum (GB4) proliferation (AID 504315);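 also: 0% = DMSO vehicle and -100% = 0.29 µM artemisinin control; nearly all actives have a fitted effect of over 50% in size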
Procedure, shortened: (§1)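 Parasite growth measured as SYBR Green DNA fluorescence (ex 485, em 535 nm) after overnight lysis following 72 h culture at 37 °C, 0.3% parasitemia, 2.5% hematocrit. Values normalized against DMSO and 0.29 uM artemisinin controls, with plate-stack correction.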

[3] = qHTS for Inhibitors of Plasmodium falciparum (CP250) proliferation (AID 504320);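 also: plate controls were DMSO vehicle for no effect and 0.29 µM artemisinin control for full effect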
Procedure, shortened: as §1

[4] = target: Atrial natriuretic peptide receptor 1 (Homo sapiens) (UniProt P16066); assay: Natriuretic polypeptide receptor (hNpr1) antagonism - Pilot CMLD screen (AID 1347052; calls by dose curve;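 also: cGMP level read as GloSensor luciferase luminescence after agonist stimulation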; also: potency is read from the fitted curve at half-maximal effect)
Chain of Atrial natriuretic peptide receptor 1 (Homo sapiens) (P16066 whole entry, looked up): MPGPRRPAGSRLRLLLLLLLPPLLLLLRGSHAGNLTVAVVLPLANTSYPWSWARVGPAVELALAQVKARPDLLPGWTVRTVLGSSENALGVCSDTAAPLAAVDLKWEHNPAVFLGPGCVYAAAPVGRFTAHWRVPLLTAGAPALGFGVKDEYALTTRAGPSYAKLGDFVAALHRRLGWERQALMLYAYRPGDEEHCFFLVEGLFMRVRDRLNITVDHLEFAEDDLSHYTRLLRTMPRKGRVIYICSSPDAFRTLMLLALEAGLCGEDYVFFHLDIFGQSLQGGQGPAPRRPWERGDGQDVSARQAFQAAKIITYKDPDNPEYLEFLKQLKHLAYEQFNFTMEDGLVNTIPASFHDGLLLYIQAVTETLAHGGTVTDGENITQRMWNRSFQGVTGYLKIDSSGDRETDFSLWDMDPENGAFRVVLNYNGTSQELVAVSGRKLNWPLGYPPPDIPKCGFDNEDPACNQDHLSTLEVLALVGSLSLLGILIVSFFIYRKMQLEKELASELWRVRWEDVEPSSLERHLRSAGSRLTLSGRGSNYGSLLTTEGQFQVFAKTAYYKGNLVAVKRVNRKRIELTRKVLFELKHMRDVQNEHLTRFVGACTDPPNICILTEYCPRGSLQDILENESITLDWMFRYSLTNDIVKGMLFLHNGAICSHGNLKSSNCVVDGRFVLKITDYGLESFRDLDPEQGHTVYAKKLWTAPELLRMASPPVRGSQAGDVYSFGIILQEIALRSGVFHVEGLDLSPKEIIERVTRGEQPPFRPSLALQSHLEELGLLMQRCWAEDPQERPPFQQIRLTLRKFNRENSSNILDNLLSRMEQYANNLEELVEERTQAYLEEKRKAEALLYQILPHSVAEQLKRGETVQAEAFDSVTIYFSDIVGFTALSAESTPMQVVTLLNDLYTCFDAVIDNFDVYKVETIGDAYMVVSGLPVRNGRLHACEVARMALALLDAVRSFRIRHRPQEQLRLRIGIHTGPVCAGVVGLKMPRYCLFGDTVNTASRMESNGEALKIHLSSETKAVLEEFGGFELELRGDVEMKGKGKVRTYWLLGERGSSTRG

[5] = qHTS for Inhibitors of Plasmodium falciparum (7G8) proliferation (AID 504316); also: nearly all actives have a fitted effect of over 65% in size; also: potency is read from the fitted curve at half-maximal effect
Procedure, shortened: as §1

[6] = qHTS for Inhibitors of Plasmodium falciparum (HB3) proliferation (AID 504318); also: nearly all actives have a fitted effect of over 60% in size; also: potency is read from the fitted curve at half-maximal effect
Procedure, shortened: as §1

[7] = target: Cytochrome P450 2C9 (Homo sapiens) (UniProt P11712); assay: qHTS Assay for Inhibitors and Substrates of Cytochrome P450 2C9 (AID 883); also: potency is read from the fitted curve at half-maximal effect; nearly all actives have a fitted effect of over 60% in size
Chain of Cytochrome P450 2C9 (Homo sapiens) (P11712 whole entry, looked up): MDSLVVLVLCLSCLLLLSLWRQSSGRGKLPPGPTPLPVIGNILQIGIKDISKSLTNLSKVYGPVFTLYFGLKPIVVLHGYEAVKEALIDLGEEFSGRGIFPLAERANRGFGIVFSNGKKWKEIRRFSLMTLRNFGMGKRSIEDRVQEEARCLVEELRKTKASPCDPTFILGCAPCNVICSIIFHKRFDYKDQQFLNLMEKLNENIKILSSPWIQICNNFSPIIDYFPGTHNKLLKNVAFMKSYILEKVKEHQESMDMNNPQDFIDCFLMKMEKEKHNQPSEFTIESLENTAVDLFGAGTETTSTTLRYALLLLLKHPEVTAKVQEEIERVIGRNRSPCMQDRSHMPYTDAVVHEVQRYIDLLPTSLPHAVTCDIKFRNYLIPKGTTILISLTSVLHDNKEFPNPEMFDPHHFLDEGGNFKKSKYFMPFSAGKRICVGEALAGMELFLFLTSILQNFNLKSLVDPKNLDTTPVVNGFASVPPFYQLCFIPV
Procedure, shortened: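 Human CYP2C9 (10nM) hydroxylated Luciferin-H (100uM, at its KM) to luciferin in 25mM KPO4. Compound was preincubated 10 min at 37C, then NADPH regeneration started a 60 min reaction at 37C. Luminescence was read after detection reagent, normalized to 57uM sulphaphenazole.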

[8] = target: Cytochrome P450 3A4 (Homo sapiens) (UniProt P08684); assay: qHTS Assay for Activators of Cytochrome P450 3A4 (AID 885); also: nearly all actives have a fitted effect of over 65% in size
Chain of Cytochrome P450 3A4 (Homo sapiens) (P08684 whole entry, looked up): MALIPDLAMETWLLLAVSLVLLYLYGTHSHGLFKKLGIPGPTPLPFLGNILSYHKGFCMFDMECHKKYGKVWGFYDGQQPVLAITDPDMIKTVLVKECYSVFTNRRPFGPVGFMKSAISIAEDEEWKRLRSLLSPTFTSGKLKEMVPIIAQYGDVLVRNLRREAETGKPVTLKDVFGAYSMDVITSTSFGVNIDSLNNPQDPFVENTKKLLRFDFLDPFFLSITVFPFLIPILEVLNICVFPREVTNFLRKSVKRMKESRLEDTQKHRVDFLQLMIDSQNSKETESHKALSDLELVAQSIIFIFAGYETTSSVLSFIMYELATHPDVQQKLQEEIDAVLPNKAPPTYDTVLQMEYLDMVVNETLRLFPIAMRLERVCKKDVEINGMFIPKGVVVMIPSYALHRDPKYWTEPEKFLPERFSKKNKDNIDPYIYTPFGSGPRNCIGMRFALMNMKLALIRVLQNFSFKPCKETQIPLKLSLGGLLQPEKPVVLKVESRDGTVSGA
Procedure, shortened: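 Luminescent readout of luciferin formed from 25 uM Luciferin-PPXE (KM level) by 20 nM CYP3A4 in 200 mM KPO4, with 60 min NADPH-driven reaction at room temperature after 10 min compound exposure. Ketoconazole (57 uM) defined 100% inhibition.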

CC(C)=CCCC(C)=CCON=C1C[C@@H](O)[C@@H](O)[C@@H]2[C@H]3C(=O)N(c4ccc(F)cc4F)C(=O)[C@@H]3CC[C@H]12
inactive: Potency [1] | Potency [2] | Potency [3] | Potency [4]

COC(=O)C1=C(C(=O)OC)[C@@H]2N(C)c3ccccc3[C@@]23CCC(=O)N(Cc2ccc(OC)cc2)C3=N1
inactive: Potency [1] | Potency [2] | Potency [3] | Potency [4]

C#C[C@@H]1C=C[C@H](Oc2ccc(OC)cc2)[C@H](CO)O1
inactive: Potency [1] | Potency [5] | Potency [4]

CCCC[C@]12Cc3cc(C#N)ccc3[C@H](O1)c1c(cc(C)n(-c3ccccc3)c1=O)O2
inactive: Potency [1] | Potency [2] | Potency [3] | Potency [4]

CC1=C[C@@H](C)O[C@@]2(C1)C(=O)Nc1cccc(Br)c12
inactive: Potency [1] | Potency [2] | Potency [3] | Potency [4]

Cc1cc2c(c(=O)n1Cc1ccccc1)[C@H]1O[C@](CCCCN3C(=O)c4ccccc4C3=O)(Cc3c1ccc1ccccc31)O2
active: Potency [1] 1690 nM | Potency [5] 1510 nM | Potency [6] 1510 nM
inactive: Potency [4]

COC(=O)C1=C(C(=O)OC)[C@@H]2N(C)c3ccccc3[C@@]23CCC(=O)N(Cc2cc(OC)c(OC)c(OC)c2)C3=N1
inactive: Potency [1] | Potency [2] | Potency [3] | Potency [4]

CCOC(=O)[C@@]1([C@@H](NC(=O)OC)c2cccc(C)c2)CCCC1=O
inactive: Potency [1] | Potency [2] | Potency [3] | Potency [4]

COC(=O)[C@H]1[C@@H](c2ccccc2)NC(=O)N(CCc2cc(OC)c(OC)c(OC)c2)[C@@H]1C
inactive: Potency [1] | Potency [2] | Potency [3] | Potency [4]

CC(CCC(=O)OC[C@H]1O[C@H](C#Cc2ccccc2)C=C[C@H]1Oc1ccc(C)cc1)=NO[C@H](C)c1cn([C@H](CO)Cc2ccccc2)nn1
inactive: Potency [1] | Potency [2] | Potency [3] | Potency [4]

COC(=O)CCCC1=CC2=CC(=O)C(C)(OC(=O)c3cccs3)C(=O)C2=CN1c1ccc(OC)cc1 (stereo not given)
inactive: activity, negative = inhibition [1] 1.04% [at 1.12 µM] | Potency [2] | Potency [3] | Potency [4]

C=CCOC(=O)C(C(C)=O)[C@@H](NC(=O)OC)c1ccc(F)cc1 (stereo not given in full)
inactive: Potency [1] | Potency [5] | Potency [6] | Potency [4]

CC(C)(C)c1nc(-c2ccccc2)oc1Nc1ccc2ccccc2c1
inactive: Potency [4]
active: Potency [1] 1690 nM | Potency [5] 1510 nM

CC(CCN1CCc2nc(-c3ccccc3)c(-c3ccccc3)cc2C1)=NOC[C@@H](O)[C@H]1O[C@@H]2OC(C)(C)O[C@H]2[C@@H]1O
active: Potency [5] 1900 nM
inactive: Potency [1] | Potency [4]

C[C@@H]1CC[C@H]2C(=O)N3[C@@H](CC[C@@H](C)[C@@H]3c3ccc(Br)cc3)C(=O)N2[C@@H]1c1ccc(Br)cc1
inactive: activity change, positive = activation [8] -42.7% [at 11.4 µM] | Potency [1] | Potency [2] | Potency [3] | Potency [4]
active: Potency [7] 3980 nM

COC(=O)CC=C[C@@H](C)[C@H](NC(=O)OCC(Cl)(Cl)Cl)c1ccc2ccccc2c1
inactive: Potency [1] | Potency [5] | Potency [6] | Potency [4]

C[C@@H]1CC[C@H]2C(=O)N(Cc3ccc(Cl)cc3)C[C@@H](O)CN2[C@@H]1c1cccc(Br)c1
inactive: Potency [1] | Potency [2] | Potency [3] | Potency [4]

C#CCNC(=O)[C@H]1C=C(OC)C(=O)C[C@H]2c3ccccc3C[C@]12C
inactive: Potency [1] | Potency [5] | Potency [6] | Potency [4]

COc1ccc(-c2nc3c(c4c2C[C@H](c2ccccc2)OC4)CN(C(=O)NCc2ccco2)CC3)c(C)c1
inactive: activity, negative = inhibition [1] -0.324% [at 1.12 µM] | Potency [2] | Potency [3] | Potency [4]

C#CCCCON=C1C[C@@H](O)[C@H](O)[C@H]2[C@@H]3C(=O)N(c4ccc(F)cc4F)C(=O)[C@@H]3CC[C@@H]12
inactive: Potency [1] | Potency [5] | Potency [6] | Potency [3]
active: Potency [4] 422 nM

CCN1C(=NCc2ccco2)N[C@@H](CCc2ccccc2)[C@H](C(=O)OC)[C@H]1C
inactive: Potency [1] | Potency [5] | Potency [6] | Potency [3] | Potency [4]

C=CCOC(=O)N[C@H](c1ccccc1)[C@H](C)C=CCC(=O)OC
inactive: Potency [1] | Potency [5] | Potency [6] | Potency [3] | Potency [4]

CCCCCCCC1=CC2=C(Cl)C(=O)C(C)(OC(C)=O)C(=O)C2=CO1 (stereo not given)
inactive: Potency [1] | Potency [5] | Potency [6] | Potency [3] | Potency [4]

C=CCOC(=O)N[C@@H](CCc1ccccc1)C(C(C)=O)C(C)=O
inactive: Potency [1] | Potency [5] | Potency [6] | Potency [3] | Potency [4]

COC1=C[C@H](C(=O)NCc2ccccc2)[C@H](C)[C@@H](c2ccccc2)CC1=O
inactive: Potency [1] | Potency [5] | Potency [6] | Potency [3] | Potency [4]

C=CCC(C)(NCc1ccccc1)C(=O)OCC (stereo not given)
inactive: Potency [1] | Potency [5] | Potency [6] | Potency [3] | Potency [4]

CCN1C(=NCCCOC(C)C)N[C@@H](CCc2ccccc2)[C@H](C(=O)OC)[C@H]1C
inactive: Potency [1] | Potency [5] | Potency [6] | Potency [3] | Potency [4]

N#CCCn1cnc2c1NC=NC2Cl (stereo not given)
inactive: Potency [1] | Potency [5] | Potency [6] | Potency [3] | Potency [4]

C=CC[C@@H]1C=C[C@@H](ON=C2[C@H]3CCn4c(=O)n(-c5ccccc5)c(=O)n4[C@@H]3[C@H](O)[C@@H]3O[C@H]23)[C@@H](CO)O1
inactive: Potency [1] | Potency [5] | Potency [6] | Potency [3] | Potency [4]
